Measurements taken from the supplement of paper PMC11732987, “Enantioselective OTUD7B fragment discovery through chemoproteomics screening and high-throughput optimisation” (Communications Chemistry, 2025).

Columns and labels:
Test in all cases: log2 ratio of Biotin-Ahx-Ub-VS probe labelling (fragment/DMSO); higher = less target engagement (more negative = stronger competition), active = hit call of the paper (q ≤ 0.05, log2 ratio ≤ -1)
Conditions in all cases: compound concentration: 200 uM; treatment time: 3 h
OTUD6B = target: T1, OTUD6B (UniProt Q8N6M0)
T1 sequence (whole entry): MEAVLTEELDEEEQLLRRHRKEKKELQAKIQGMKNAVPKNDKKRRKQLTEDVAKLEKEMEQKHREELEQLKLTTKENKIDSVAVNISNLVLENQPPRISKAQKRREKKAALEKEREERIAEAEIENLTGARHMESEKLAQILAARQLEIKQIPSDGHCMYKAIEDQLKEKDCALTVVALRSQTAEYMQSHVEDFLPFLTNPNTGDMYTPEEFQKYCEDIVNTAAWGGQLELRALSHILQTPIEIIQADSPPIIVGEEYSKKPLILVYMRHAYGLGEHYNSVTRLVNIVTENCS
Method in brief: (§1)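 HEK293T lysate, 495 µg per sample in Tris/CHAPS/IGEPAL buffer with protease inhibitors, was treated in triplicate with fragment at 200 µM or vehicle for 3 h and then with Biotin-Ahx-Ub-VS at 0.5 µM final for 1 h. Labelled DUBs were NeutrAvidin-enriched, digested with LysC and trypsin, and run by diaPASEF LC-MS/MS. Spectronaut label-free quantities were global-median-normalised, and values are average log2 fragment/vehicle ratios by unpaired t-test on proteins with ≥2 unique peptides.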

OTUD7B = target: T2, OTUD7B (UniProt Q6GQQ9)
T2 sequence (whole entry): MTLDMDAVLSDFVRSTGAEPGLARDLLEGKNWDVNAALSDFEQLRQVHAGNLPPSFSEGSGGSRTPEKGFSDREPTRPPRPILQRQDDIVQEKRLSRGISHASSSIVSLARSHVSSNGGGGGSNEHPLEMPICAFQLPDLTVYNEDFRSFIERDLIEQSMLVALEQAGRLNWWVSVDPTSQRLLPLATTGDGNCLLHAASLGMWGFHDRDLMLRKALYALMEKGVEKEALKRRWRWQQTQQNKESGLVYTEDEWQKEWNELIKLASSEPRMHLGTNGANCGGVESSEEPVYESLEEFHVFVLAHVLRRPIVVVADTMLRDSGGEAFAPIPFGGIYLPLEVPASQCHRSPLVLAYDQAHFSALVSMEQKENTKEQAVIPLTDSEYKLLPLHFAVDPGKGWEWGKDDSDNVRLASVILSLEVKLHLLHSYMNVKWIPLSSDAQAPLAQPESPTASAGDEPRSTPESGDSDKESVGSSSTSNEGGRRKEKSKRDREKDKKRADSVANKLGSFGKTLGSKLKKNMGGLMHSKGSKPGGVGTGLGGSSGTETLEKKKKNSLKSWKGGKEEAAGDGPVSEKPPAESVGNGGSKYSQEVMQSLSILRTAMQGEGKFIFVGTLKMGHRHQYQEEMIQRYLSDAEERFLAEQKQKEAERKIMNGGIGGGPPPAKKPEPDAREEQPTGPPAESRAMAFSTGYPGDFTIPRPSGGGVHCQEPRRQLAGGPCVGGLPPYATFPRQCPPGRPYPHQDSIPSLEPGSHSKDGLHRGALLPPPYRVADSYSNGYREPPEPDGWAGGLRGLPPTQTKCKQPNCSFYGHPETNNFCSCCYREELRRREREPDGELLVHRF
Method in brief: as §1

PRPF8 = PRPF8 (UniProt Q6P2Q9)
Method in brief: as §1

PSMD7 = target: T3, PSMD7 (UniProt P51665)
T3 sequence (whole entry): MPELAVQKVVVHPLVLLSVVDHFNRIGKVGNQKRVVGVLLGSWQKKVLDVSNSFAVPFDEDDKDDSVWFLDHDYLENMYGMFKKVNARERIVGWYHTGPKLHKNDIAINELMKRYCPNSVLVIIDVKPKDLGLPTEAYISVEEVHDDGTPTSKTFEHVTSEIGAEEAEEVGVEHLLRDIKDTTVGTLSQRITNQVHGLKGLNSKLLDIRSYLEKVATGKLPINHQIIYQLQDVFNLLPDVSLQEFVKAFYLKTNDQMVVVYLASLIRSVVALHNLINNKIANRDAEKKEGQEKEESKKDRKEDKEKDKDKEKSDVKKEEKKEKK
Method in brief: as §1

UCHL1 = UCHL1 (UniProt P09936)
Method in brief: as §1

UCHL3 = target: T4, UCHL3 (UniProt P15374)
T4 sequence (whole entry): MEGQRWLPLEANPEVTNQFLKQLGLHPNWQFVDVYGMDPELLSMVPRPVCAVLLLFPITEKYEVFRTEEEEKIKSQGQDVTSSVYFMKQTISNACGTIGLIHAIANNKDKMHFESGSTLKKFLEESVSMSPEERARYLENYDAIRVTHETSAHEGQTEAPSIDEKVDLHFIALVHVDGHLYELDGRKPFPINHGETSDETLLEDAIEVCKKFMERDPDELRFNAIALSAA
Method in brief: as §1

UCHL5 = target: T5, UCHL5 (UniProt Q9Y5K5)
T5 sequence (whole entry): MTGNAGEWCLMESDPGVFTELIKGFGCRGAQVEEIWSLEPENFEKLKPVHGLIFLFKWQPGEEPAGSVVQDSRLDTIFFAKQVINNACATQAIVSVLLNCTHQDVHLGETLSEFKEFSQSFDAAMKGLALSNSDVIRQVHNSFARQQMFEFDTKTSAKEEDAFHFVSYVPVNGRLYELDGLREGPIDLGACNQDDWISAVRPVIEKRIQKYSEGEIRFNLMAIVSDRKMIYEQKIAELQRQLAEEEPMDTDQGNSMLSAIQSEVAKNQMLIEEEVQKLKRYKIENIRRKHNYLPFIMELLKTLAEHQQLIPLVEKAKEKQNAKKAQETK
Method in brief: as §1

USP10 = USP10 (UniProt Q14694)
Method in brief: as §1

USP15 = target: T6, USP15 (UniProt Q9Y4E8)
T6 sequence (whole entry): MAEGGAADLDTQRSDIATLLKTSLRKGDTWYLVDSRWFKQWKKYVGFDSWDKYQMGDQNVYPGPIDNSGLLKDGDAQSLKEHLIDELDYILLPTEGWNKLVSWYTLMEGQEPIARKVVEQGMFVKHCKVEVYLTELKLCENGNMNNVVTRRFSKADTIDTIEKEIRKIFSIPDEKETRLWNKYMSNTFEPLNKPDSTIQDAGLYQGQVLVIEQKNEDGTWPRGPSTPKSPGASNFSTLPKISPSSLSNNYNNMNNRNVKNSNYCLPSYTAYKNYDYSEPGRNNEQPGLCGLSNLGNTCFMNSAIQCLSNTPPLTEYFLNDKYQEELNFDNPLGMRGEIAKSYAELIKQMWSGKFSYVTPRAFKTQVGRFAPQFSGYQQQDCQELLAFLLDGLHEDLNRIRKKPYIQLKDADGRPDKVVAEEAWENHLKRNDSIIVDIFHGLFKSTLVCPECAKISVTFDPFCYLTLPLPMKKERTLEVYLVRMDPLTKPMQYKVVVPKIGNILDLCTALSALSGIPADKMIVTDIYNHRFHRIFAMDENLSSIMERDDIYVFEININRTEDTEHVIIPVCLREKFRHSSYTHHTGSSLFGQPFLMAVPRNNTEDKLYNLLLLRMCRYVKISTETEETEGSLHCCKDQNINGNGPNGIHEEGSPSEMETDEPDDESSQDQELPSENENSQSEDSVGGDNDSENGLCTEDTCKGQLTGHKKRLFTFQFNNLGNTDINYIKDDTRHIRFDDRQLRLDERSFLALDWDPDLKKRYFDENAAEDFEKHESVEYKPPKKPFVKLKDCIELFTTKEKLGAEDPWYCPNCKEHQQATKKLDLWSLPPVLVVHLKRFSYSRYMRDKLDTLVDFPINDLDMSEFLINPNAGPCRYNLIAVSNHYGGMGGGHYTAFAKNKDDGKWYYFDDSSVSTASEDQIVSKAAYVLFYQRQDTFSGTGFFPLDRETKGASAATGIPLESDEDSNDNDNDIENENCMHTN
Method in brief: as §1

USP16 = USP16 (UniProt Q9Y5T5)
Method in brief: as §1

Measured: log2 ratio of Biotin-Ahx-Ub-VS probe labelling

Sequence of UCHL1 (P09936 whole entry, looked up): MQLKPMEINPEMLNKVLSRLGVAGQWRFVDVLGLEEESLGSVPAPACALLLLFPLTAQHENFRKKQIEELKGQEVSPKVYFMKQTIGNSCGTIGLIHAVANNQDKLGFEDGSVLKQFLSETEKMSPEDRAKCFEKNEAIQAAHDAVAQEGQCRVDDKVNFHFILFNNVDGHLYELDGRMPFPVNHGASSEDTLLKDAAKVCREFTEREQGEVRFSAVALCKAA
Sequence of USP16 (Q9Y5T5 whole entry, looked up): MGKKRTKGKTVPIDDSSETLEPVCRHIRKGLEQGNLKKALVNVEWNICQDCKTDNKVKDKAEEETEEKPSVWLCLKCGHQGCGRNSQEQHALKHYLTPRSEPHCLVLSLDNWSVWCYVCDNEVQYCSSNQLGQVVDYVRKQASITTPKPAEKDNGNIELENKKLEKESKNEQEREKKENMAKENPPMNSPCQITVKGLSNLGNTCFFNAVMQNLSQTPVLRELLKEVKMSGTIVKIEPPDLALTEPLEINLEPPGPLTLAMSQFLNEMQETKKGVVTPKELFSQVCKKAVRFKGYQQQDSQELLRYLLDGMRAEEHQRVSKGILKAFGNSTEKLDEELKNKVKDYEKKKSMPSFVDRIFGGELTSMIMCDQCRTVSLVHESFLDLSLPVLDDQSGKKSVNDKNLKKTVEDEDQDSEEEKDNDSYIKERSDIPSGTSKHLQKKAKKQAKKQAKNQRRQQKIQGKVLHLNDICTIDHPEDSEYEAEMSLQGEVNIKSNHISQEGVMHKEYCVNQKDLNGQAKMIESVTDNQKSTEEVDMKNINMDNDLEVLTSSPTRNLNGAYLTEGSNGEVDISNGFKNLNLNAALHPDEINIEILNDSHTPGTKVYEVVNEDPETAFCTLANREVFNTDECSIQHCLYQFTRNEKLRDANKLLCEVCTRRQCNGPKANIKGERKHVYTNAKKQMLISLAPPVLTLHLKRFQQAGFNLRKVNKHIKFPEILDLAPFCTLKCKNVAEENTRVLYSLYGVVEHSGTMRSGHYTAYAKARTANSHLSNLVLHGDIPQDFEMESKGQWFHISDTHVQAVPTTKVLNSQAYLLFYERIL
Sequence of USP10 (Q14694 whole entry): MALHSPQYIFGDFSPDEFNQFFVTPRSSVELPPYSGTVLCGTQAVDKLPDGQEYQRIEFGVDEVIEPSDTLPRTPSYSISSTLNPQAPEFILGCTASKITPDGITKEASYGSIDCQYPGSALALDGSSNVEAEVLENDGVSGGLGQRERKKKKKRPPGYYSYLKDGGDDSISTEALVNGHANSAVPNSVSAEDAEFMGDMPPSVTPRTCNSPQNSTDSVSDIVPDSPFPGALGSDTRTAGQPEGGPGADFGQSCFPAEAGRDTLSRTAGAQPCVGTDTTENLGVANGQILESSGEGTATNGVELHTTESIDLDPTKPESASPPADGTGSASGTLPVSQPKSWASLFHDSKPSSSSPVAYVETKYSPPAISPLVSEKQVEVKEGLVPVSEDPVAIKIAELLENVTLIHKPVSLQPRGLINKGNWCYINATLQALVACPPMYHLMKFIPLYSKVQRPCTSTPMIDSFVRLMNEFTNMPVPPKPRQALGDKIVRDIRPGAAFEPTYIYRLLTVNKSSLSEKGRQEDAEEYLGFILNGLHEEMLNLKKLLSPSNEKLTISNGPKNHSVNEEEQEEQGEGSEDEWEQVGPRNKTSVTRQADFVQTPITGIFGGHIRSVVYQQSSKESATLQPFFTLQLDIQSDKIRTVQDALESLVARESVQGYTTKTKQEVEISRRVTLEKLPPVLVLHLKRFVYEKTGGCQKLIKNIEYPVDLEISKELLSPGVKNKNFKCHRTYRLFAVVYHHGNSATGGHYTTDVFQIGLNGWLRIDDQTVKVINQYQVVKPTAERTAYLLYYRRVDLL

Cc1ccc(N(C(=O)CCl)C2C=CS(=O)(=O)C2)cc1 (stereo not given)
inactive: OTUD6B 0.181 | OTUD7B -0.0624 | PRPF8 0.0782 | PSMD7 -0.0467 | UCHL3 0.419 | UCHL5 -0.13 | USP10 -0.0181 | USP15 -0.145 | USP16 0.19
active: UCHL1 -1.28
